Source: PubChem BioAssay (NCATS)
Records with an inconclusive call do not appear. Values without a mark were called inactive. The source made the active and inactive calls. Calls come from the whole dose curve; as a rule, active = well fitted inhibition curve with a large enough effect; inconclusive = small, poorly fitted or top-dose-only effect; inactive = flat fitted curve, though single readings scatter.

Test system: MCC-26
Experiment: qHTS assay to identify novel small-molecules to repurpose for Merkel cell carcinoma treatment (AID 1296009); note: nearly all actives have a fitted effect of over 60% in size
Conditions: MCC and control cell lines, CellTiter-Glo viability, 72 h; series mostly up to 46 µM; activity change, negative = cytotoxicity: at the top concentration
In short: (§1)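 Cell viability, measured as CellTiter-Glo luminescence, was normalized between DMSO and no-cell wells. The cells had been exposed to 8- or 11-point compound dilutions for 72 hr at 37 degree celsius.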
% is set by controls: 0 for no effect and ±100 for the full control effect; potency is the fitted concentration of half-maximal effect.

| SMILES | activity change, negative = cytotoxicity | Potency | outcome |
| --- | --- | --- | --- |
| OC[C@H]1O[C@@H](OCCc2ccc(O)cc2)[C@H](O)[C@@H](O)[C@H]1O | 4.43% |  |  |
| CC(C)(OCc1nn(Cc2ccccc2)c2ccccc12)C(=O)O | 2.27% |  |  |
| c1ccc(-c2oc3ncnc(NC[C@@H]4CCCO4)c3c2-c2ccccc2)cc1 | -12.7% |  |  |
| O=C(O)Cc1cccc(OCCCN(Cc2cccc(C(F)(F)F)c2Cl)CC(c2ccccc2)c2ccccc2)c1 |  | 26.4 µM (active) |  |
| CC(C)N(CCCNC(=O)Nc1ccc(C(C)(C)C)cc1)C[C@H]1O[C@@H](n2cc(Br)c3c(N)ncnc32)[C@H](O)[C@H]1O | -8.48% |  |  |
| CC(C)(O)CC(=O)NCCn1ccc2ncnc(Nc3ccc(Oc4cccc(C(F)(F)F)c4)c(Cl)c3)c21 | -6.51% |  |  |
| CC(=O)Nc1cccc(-n2c(=O)n(C3CC3)c(=O)c3c(Nc4ccc(I)cc4F)n(C)c(=O)c(C)c32)c1 | -4.07% |  |  |
| C=CCc1cccc(C=NNC(=O)CN2CCN(Cc3ccccc3)CC2)c1O | -1.98% |  |  |
| CN1CCN(c2cccc(Nc3nc4c(-c5ccc(S(C)(=O)=O)cc5)cccn4n3)c2)CC1 | -1.35% |  |  |
| CCCCn1c(=O)n(Cc2ccccc2F)c(=O)c2[nH]c(Cc3ccc(NC(C)=O)cc3)nc21 | -1.38% |  |  |
| CC1CCN(c2cc(N3CCN(C)CC3)ccc2NC(=O)c2cc(C#N)c[nH]2)CC1 | 6.59% |  |  |
| Cc1nc(C(=O)NCC(=O)O)c(O)c2ccc(Oc3ccccc3)cc12 | -5.4% |  |  |
| Cc1cnc(Nc2cccc(CN3CCOCC3)c2)nc1Nc1cccc(S(=O)(=O)NC(C)(C)C)c1 | 0.111% |  |  |
| CCCCc1ccc(NS(=O)(=O)c2ccc(C)c(C(=O)N3CCN(c4cccc(C)c4C)CC3)c2)cc1 | -18% |  |  |
| COc1nccc(-c2c(-c3ccc(F)cc3)ncn2C2CCC(O)CC2)n1 (stereo not drawn) | -7.29% |  |  |
| CC(C)(C)c1nc(-c2cccc(NS(=O)(=O)c3c(F)cccc3F)c2F)c(-c2ccnc(N)n2)s1 | 3.22% |  |  |
| C[C@H](c1ccc(F)cc1CCCC(=O)O)N(c1cc(F)ccc1F)S(=O)(=O)c1ccc(Cl)cc1 | -10.1% |  |  |
| O=S(=O)(O)c1ccc2cc(N=Nc3cc(S(=O)(=O)O)c4cccnc4c3O)ccc2c1 | -12.3% |  |  |
| O=C(Nc1cccc(C(F)(F)F)c1)Nc1cc(S(=O)(=O)NC2CC2)ccc1-c1ccsc1 | -13.5% |  |  |
| C[C@@H](NC(=O)c1ncnc(N)c1Cl)c1ncc(C(=O)Nc2cc(C(F)(F)F)c(Cl)cn2)s1 | -2.15% |  |  |

| SMILES | activity change, negative = cytotoxicity | Potency | outcome |
| --- | --- | --- | --- |
| COc1ccc(-c2ccc3ncc4c(c3c2)n(-c2ccc(N3CCNCC3)c(C(F)(F)F)c2)c(=O)n4C)cn1 |  | 0.372 µM (active) |  |
| O=c1[nH]c(=O)n([C@H]2C[C@@H](O)[C@@H](CO)O2)cc1I | -4% |  |  |
| COC1CCC(C(=O)c2ccc3nc4c(cc3c2)CCCO4)CC1 (stereo not drawn) | -4.85% |  |  |
| CC(C)C[C@@H](C(=O)N[C@H](C(=O)OC1CCCC1)c1ccccc1)[C@H](O)C(=O)NO | -2.04% |  |  |
| C#CCN(C)CC1=Cc2ccccc2Oc2ccccc21 | -2.51% |  |  |
| C[C@@H](O[C@H]1OCCN(Cc2n[nH]c(=O)[nH]2)[C@@H]1c1ccc(F)cc1)c1cc(C(F)(F)F)cc(C(F)(F)F)c1 | -17.1% |  |  |
| CC1=C[C@@H]2[C@@H]([C@@H](O)C[C@@]3(C)[C@H]2C[C@@H](C)[C@]3(O)C(=O)CO)[C@@]2(C)Cc3cnn(-c4ccccc4)c3C=C12 | -6.53% |  |  |
| CNC(=O)c1cc(COc2nnc(Nc3ccc(Cl)cc3)c3ccoc23)ccn1 | -7.07% |  |  |
| CN1c2ccccc2C(=O)N2CCc3c([nH]c4ccccc34)C21 (stereo not drawn) | 4% |  |  |
| CN(C)CC[C@H](CSc1ccccc1)Nc1ccc(S(=O)(=O)NC(=O)c2ccc(N3CCN(Cc4ccccc4-c4ccc(Cl)cc4)CC3)cc2)cc1[N+](=O)[O-] | -6.25% |  |  |
| NS(=O)(=O)c1cc(Cl)c(Cl)c(S(N)(=O)=O)c1 |  |  | inactive |
| O=C1Nc2ccc(I)cc2C1=Cc1cc(Br)c(O)c(Br)c1 | -8.07% |  |  |
| N#Cc1ccc(Oc2ccc3c(c2)COB3O)cc1 | -3.49% |  |  |
| CC(C)C[C@H](NC(=O)c1cc2ccccc2s1)C(=O)N1CCN(C(=O)[C@H](CO)NS(=O)(=O)c2ccc(Cl)cc2Cl)CC1 | -16.2% |  |  |
| CN(C)c1nc(Cc2ccc(NC(=O)c3ccc(C(F)(F)F)cc3)cc2)nc(N(C)C)c1CC(=O)O | 0.767% |  |  |
| Cc1cc(C(C)Nc2ccccc2)c2nc(N3CCOCC3)cc(=O)n2c1 (stereo not drawn) | -3.18% |  |  |
| O=S(=O)(NCCNCC=Cc1ccc(Br)cc1)c1cccc2cnccc12 | -12.4% |  |  |
| CN1C(=O)C(Cc2c[nH]c3ccccc23)NC1=S (stereo not drawn) | -5.42% |  |  |
| CNc1nc(Nc2ccc(C(=O)N3CCOCC3)cc2OC)ncc1Cl | -17.5% |  |  |

Test system: MKL-1
Experiment: as above
Conditions: MCC and control cell lines, CellTiter-Glo viability, 72 h; series mostly up to 46 µM; activity change, negative = cytotoxicity: at the top concentration
In short: as §1

| SMILES | activity change, negative = cytotoxicity | Potency |
| --- | --- | --- |
| OC[C@H]1O[C@@H](OCCc2ccc(O)cc2)[C@H](O)[C@@H](O)[C@H]1O | -0.453% |  |
| CC(C)(OCc1nn(Cc2ccccc2)c2ccccc12)C(=O)O | -2.14% |  |
| c1ccc(-c2oc3ncnc(NC[C@@H]4CCCO4)c3c2-c2ccccc2)cc1 | -9.83% |  |
| O=C(O)Cc1cccc(OCCCN(Cc2cccc(C(F)(F)F)c2Cl)CC(c2ccccc2)c2ccccc2)c1 | 1.36% |  |
| CC(C)N(CCCNC(=O)Nc1ccc(C(C)(C)C)cc1)C[C@H]1O[C@@H](n2cc(Br)c3c(N)ncnc32)[C@H](O)[C@H]1O | -22.9% |  |
| CC(C)(O)CC(=O)NCCn1ccc2ncnc(Nc3ccc(Oc4cccc(C(F)(F)F)c4)c(Cl)c3)c21 | 7.49% |  |
| CC(=O)Nc1cccc(-n2c(=O)n(C3CC3)c(=O)c3c(Nc4ccc(I)cc4F)n(C)c(=O)c(C)c32)c1 | 10.2% |  |
| C=CCc1cccc(C=NNC(=O)CN2CCN(Cc3ccccc3)CC2)c1O |  | 9.35 µM (active) |
| CN1CCN(c2cccc(Nc3nc4c(-c5ccc(S(C)(=O)=O)cc5)cccn4n3)c2)CC1 | 0.0012% |  |
| CCCCn1c(=O)n(Cc2ccccc2F)c(=O)c2[nH]c(Cc3ccc(NC(C)=O)cc3)nc21 | -20.7% |  |
| CC1CCN(c2cc(N3CCN(C)CC3)ccc2NC(=O)c2cc(C#N)c[nH]2)CC1 | 6.75% |  |
| Cc1nc(C(=O)NCC(=O)O)c(O)c2ccc(Oc3ccccc3)cc12 | -0.536% |  |
| Cc1cnc(Nc2cccc(CN3CCOCC3)c2)nc1Nc1cccc(S(=O)(=O)NC(C)(C)C)c1 | -15.3% |  |
| CCCCc1ccc(NS(=O)(=O)c2ccc(C)c(C(=O)N3CCN(c4cccc(C)c4C)CC3)c2)cc1 | -1.08% |  |
| COc1nccc(-c2c(-c3ccc(F)cc3)ncn2C2CCC(O)CC2)n1 (stereo not drawn) | -0.414% |  |
| CC(C)(C)c1nc(-c2cccc(NS(=O)(=O)c3c(F)cccc3F)c2F)c(-c2ccnc(N)n2)s1 | -7.26% |  |
| C[C@H](c1ccc(F)cc1CCCC(=O)O)N(c1cc(F)ccc1F)S(=O)(=O)c1ccc(Cl)cc1 | -7.74% |  |
| O=S(=O)(O)c1ccc2cc(N=Nc3cc(S(=O)(=O)O)c4cccnc4c3O)ccc2c1 | -13.6% |  |
| O=C(Nc1cccc(C(F)(F)F)c1)Nc1cc(S(=O)(=O)NC2CC2)ccc1-c1ccsc1 | -13.9% |  |
| C[C@@H](NC(=O)c1ncnc(N)c1Cl)c1ncc(C(=O)Nc2cc(C(F)(F)F)c(Cl)cn2)s1 | -6.64% |  |

| SMILES | activity change, negative = cytotoxicity | Potency |
| --- | --- | --- |
| COc1ccc(-c2ccc3ncc4c(c3c2)n(-c2ccc(N3CCNCC3)c(C(F)(F)F)c2)c(=O)n4C)cn1 |  | 0.0296 µM (active) |
| O=c1[nH]c(=O)n([C@H]2C[C@@H](O)[C@@H](CO)O2)cc1I | -4.67% |  |
| COC1CCC(C(=O)c2ccc3nc4c(cc3c2)CCCO4)CC1 (stereo not drawn) | -3.88% |  |
| CC(C)C[C@@H](C(=O)N[C@H](C(=O)OC1CCCC1)c1ccccc1)[C@H](O)C(=O)NO | -9.66% |  |
| C#CCN(C)CC1=Cc2ccccc2Oc2ccccc21 | -15% |  |
| C[C@@H](O[C@H]1OCCN(Cc2n[nH]c(=O)[nH]2)[C@@H]1c1ccc(F)cc1)c1cc(C(F)(F)F)cc(C(F)(F)F)c1 | -15.1% |  |
| CC1=C[C@@H]2[C@@H]([C@@H](O)C[C@@]3(C)[C@H]2C[C@@H](C)[C@]3(O)C(=O)CO)[C@@]2(C)Cc3cnn(-c4ccccc4)c3C=C12 | -4.24% |  |
| CNC(=O)c1cc(COc2nnc(Nc3ccc(Cl)cc3)c3ccoc23)ccn1 | -0.248% |  |
| CN1c2ccccc2C(=O)N2CCc3c([nH]c4ccccc34)C21 (stereo not drawn) | 0.367% |  |
| CN(C)CC[C@H](CSc1ccccc1)Nc1ccc(S(=O)(=O)NC(=O)c2ccc(N3CCN(Cc4ccccc4-c4ccc(Cl)cc4)CC3)cc2)cc1[N+](=O)[O-] |  | 1.18 µM (active) |
| NS(=O)(=O)c1cc(Cl)c(Cl)c(S(N)(=O)=O)c1 | -4.16% |  |
| O=C1Nc2ccc(I)cc2C1=Cc1cc(Br)c(O)c(Br)c1 | -4.7% |  |
| N#Cc1ccc(Oc2ccc3c(c2)COB3O)cc1 | -2.23% |  |
| CC(C)C[C@H](NC(=O)c1cc2ccccc2s1)C(=O)N1CCN(C(=O)[C@H](CO)NS(=O)(=O)c2ccc(Cl)cc2Cl)CC1 | -3.88% |  |
| CN(C)c1nc(Cc2ccc(NC(=O)c3ccc(C(F)(F)F)cc3)cc2)nc(N(C)C)c1CC(=O)O | -1.49% |  |
| Cc1cc(C(C)Nc2ccccc2)c2nc(N3CCOCC3)cc(=O)n2c1 (stereo not drawn) | 12.1% |  |
| O=S(=O)(NCCNCC=Cc1ccc(Br)cc1)c1cccc2cnccc12 |  | 20.9 µM (active) |
| CN1C(=O)C(Cc2c[nH]c3ccccc23)NC1=S (stereo not drawn) | -6.6% |  |
| CNc1nc(Nc2ccc(C(=O)N3CCOCC3)cc2OC)ncc1Cl | -8.32% |  |
